Compounds with a hit are over-represented: about 6.7% of the library has one in this group of screens.
T cruzi growth-1: T. cruzi proliferation inhibition; AID 624255; inhibition, % at 8.34 µM; T. cruzi beta-gal in NIH3T3, GalScreen luminescence, 90 h; 77,000 compounds, 5.9% hits;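 active = mean inhibition above about 93%, with at least 55% of replicates each passing it, limit read from the data, passing the limit was not always enough; inconclusive = only one of those two conditions holds; inactive = neither condition holds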
C diff growth: C. difficile growth inhibition; Clostridium difficile clinical isolate growth, OD600, 24 h; active compounds read low; growth activity, negative = inhibition, % at 16 µg/mL (by protocol); 86,000 compounds, 0.25% hits; AID 1259249;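 active = mean growth activity at or below -80% and every replicate also at or below -80%; inconclusive = mean at or below -80% but some replicate above -80%; inactive = mean growth activity above -80%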;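 note: 0% = DMSO wells and -100% = levofloxacin 16 µg/mL wells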
Pf Dd2 inh: blocks growth of Plasmodium falciparum Dd2 parasites. P. falciparum Dd2 growth, SYBR Green, 72 h; active compounds read low. activity change, % at 10 µM. 94,000 compounds, 2.3% hits. AID 1159554; in the data active = activity change below about -80%; inconclusive = no clear call, values can overlap the other calls
T cruzi growth-2: blocks T. cruzi growth in NIH3T3 host cells. shares compounds with T cruzi growth-1. T. cruzi beta-gal in NIH3T3, GalScreen luminescence, 90 h. inhibition, % at 8.35 µM. 5,600 compounds, 72% hits. AID 651739;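 active = mean replicate inhibition above about 95% and at least 55% of replicates individually reaching it, limit read from the data; inconclusive = only one of the two criteria is met; inactive = neither criterion is met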
T cruzi growth-3: inhibitors of T. cruzi proliferation; shares compounds with T cruzi growth-1; T. cruzi beta-gal in NIH3T3, GalScreen luminescence, 90 h; inhibition, % at 2.09 µM; 5,600 compounds, 21% hits;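 active = mean inhibition above about 95%, with at least 55% of replicates also reaching it, limit read from the data; inconclusive = meets just one of the two conditions; inactive = meets neither condition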;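 note: plate controls were neutral control median for no effect and positive control median for full effect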
NIH3T3 tox: cytotoxicity in mouse NIH/3T3 fibroblasts; 5,600 compounds, 14% hits; AID 651742; cytotoxicity (signal decrease), % at 8.35 µM; NIH/3T3 viability, CellTiter-Glo ATP luminescence, 90 h; shares compounds with T cruzi growth-1;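 active = mean signal decrease across replicates above about 35% based on untreated-well scatter, with enough replicates individually passing, limit read from the data; inconclusive = no rule stated though some were filed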;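 note: 0% = median of neutral control wells and 100% = median of positive control wells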
NIH3T3 tox 2: kills mouse NIH/3T3 fibroblasts; shares compounds with T cruzi growth-1; NIH/3T3 viability, CellTiter-Glo ATP luminescence, 90 h; inhibition, % at 24.9 µM; 5,600 compounds, 56% hits; AID 651744;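 active = mean loss of cell viability signal at or above a set limit, and enough replicates individually reaching it; inconclusive = meets only the mean limit or only the replicate share; inactive = meets neither condition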;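 note: 0% = median of neutral control wells and 100% = median of positive control wells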
* hit, by the source's call; i = inactive; ? = inconclusive; · = no result shown.

SMILES	T cruzi growth-1	C diff growth	Pf Dd2 inh	T cruzi growth-2	T cruzi growth-3	NIH3T3 tox	NIH3T3 tox 2
O=C(C[C@@H]1CC[C@H]2[C@@H](COC[C@H](O)CN2C(=O)Nc2ccc(Cl)c(Cl)c2)O1)NCc1ccncc1	128*	-9	-6	98*	2	18	39*
C[C@@H]1CN([C@@H](C)CO)C(=O)c2cccc(NC(=O)NC3CCCCC3)c2O[C@@H]1CN(C)Cc1ccccc1	-97	-3	-39	·	·	·	·
C[C@H]1CN([C@@H](C)CO)C(=O)c2cc(C#CCc3ccccc3)cnc2O[C@@H]1CN(C)Cc1ccc(C(=O)O)cc1	·	-10	-23	·	·	·	·
COc1ccccc1-c1ccc([C@@H]2[C@@H](CO)N3CCCCN(C(=O)NC4CCCC4)C[C@@H]23)cc1	77	16	13	·	·	·	·
C[C@H](CO)N1C[C@H](C)[C@H](CN(C)Cc2ccc(C(F)(F)F)cc2)OCCCC[C@H](C)Oc2ccc(NC(=O)Nc3ccc4c(c3)OCO4)cc2C1=O	79	·	22	·	·	·	·
OC[C@@H]1[C@H](c2ccc(C#CC3(O)CCCC3)cc2)[C@H]2CN(Cc3cccnc3)CCCCN12	120*	0	-8	107*	92	31	32*
CCCC#Cc1cnc2c(c1)C(=O)N([C@@H](C)CO)C[C@H](C)[C@@H](CN(C)C(=O)Nc1ccccc1F)O2	-2	-13	-43	·	·	·	·
CO[C@@H]1CN(C)C(=O)c2cc(NC(=O)C3CC3)ccc2OC[C@H](C)N(Cc2cccc(F)c2)C[C@H]1C	99*	·	-74	?	38	-2	0
COc1ccccc1-c1ccc2c(c1)O[C@@H](CN(C)S(=O)(=O)c1ccccc1)[C@@H](C)CN([C@@H](C)CO)S2(=O)=O	80*	2	-76	101*	99*	?	42*
C[C@@H]1CN([C@@H](C)CO)S(=O)(=O)c2ccc(-c3ccncc3)cc2O[C@H]1CN(C)C(=O)C1CCCCC1	16	1	-32	·	·	·	·
C/C=C/c1ccc2c(c1)O[C@@H](CN(C)Cc1ccncc1)[C@@H](C)CN([C@@H](C)CO)S2(=O)=O	109*	-2	-42	96*	101*	33	29*
CN1C(=O)c2cc(NC(=O)Cc3cccs3)ccc2OC[C@@H]2O[C@@H](CC(=O)N[C@H]3CCN(Cc4ccccc4)C3)CC[C@@H]21	?	-2	·	89	85	-18	4
Cc1ccc(-c2ccc3c(c2)O[C@H](CN(C)Cc2cncnc2)[C@@H](C)CN([C@H](C)CO)S3(=O)=O)cc1	102*	6	-52	102*	77	42*	65*
O=C(C[C@@H]1C[C@@H]2c3cc(NS(=O)(=O)c4ccc(F)cc4)ccc3O[C@@H]2[C@H](CO)O1)NCc1ccccc1	-14	·	-7	·	·	·	·
C[C@H](O)C#Cc1ccc2c(c1)O[C@@H](CN(C)CC1CC1)[C@@H](C)CN([C@@H](C)CO)S2(=O)=O	-89	-5	11	·	·	·	·
COc1ccccc1C#Cc1ccc2c(c1)[C@@H]1[C@@H](CCN1C(=O)c1ccc(F)cc1)[C@@H](CO)N2	79	37	7	·	·	·	·
O=C(C[C@H]1CC[C@@H](NC(=O)Nc2ccc(C(F)(F)F)cc2)[C@@H](CO)O1)NCc1cc(F)cc(F)c1	22	·	1	·	·	·	·
C[C@@H]1CCCCO[C@H](CN(C)C(=O)Nc2ccc(C(F)(F)F)cc2)[C@H](C)CN([C@@H](C)CO)C(=O)c2cc(NS(=O)(=O)c3cccs3)ccc2O1	81	1	?	·	·	·	·
C/C=C/c1ccc2c(c1)O[C@H](CN(C)C(=O)Nc1cccc(F)c1)[C@H](C)CN([C@H](C)CO)S2(=O)=O	105*	6	-18	99*	78	21	39*
CCC(=O)Nc1ccc2c(c1)C(=O)N(C)C[C@H](OC)[C@@H](C)CN(C(=O)CC)[C@@H](C)CO2	8	·	17	·	·	·	·
COc1ccc(C#Cc2ccc3c(c2)O[C@@H](CN(C)C(=O)c2ccccn2)[C@H](C)CN([C@@H](C)CO)S3(=O)=O)cc1	·	-3	-44	·	·	·	·
C[C@H]1CN([C@@H](C)CO)S(=O)(=O)c2ccc(-c3ccc(C(=O)N(C)C)cc3)cc2O[C@H]1CN(C)C(=O)C1CC1	69	·	-17	·	·	·	·
O=C(C[C@@H]1C[C@H]2c3cc(NC(=O)c4ccc5c(c4)OCO5)ccc3O[C@H]2[C@H](CO)O1)NCC(F)(F)F	-4	4	3	·	·	·	·
C[C@@H]1CN([C@@H](C)CO)C(=O)c2cccc(NC(=O)C3CC3)c2O[C@H]1CN(C)C(=O)Nc1ccc(F)cc1	108*	-4	-7	96*	77	25	21
CN(C)C(=O)c1ccc(-c2ccc([C@@H]3[C@@H](CO)N(C(=O)C4CCCCC4)[C@H]3C#N)cc2)cc1	89	1	-31	·	·	·	·
SMILES	T cruzi growth-1	C diff growth	Pf Dd2 inh	T cruzi growth-2	T cruzi growth-3	NIH3T3 tox	NIH3T3 tox 2
Cc1ccc(S(=O)(=O)Nc2ccc3c(c2)C(=O)N([C@@H](C)CO)C[C@H](C)[C@@H](CN(C)S(=O)(=O)c2ccc(F)cc2)OCCCC[C@@H](C)O3)cc1	·	-9	-78	·	·	·	·
C[C@H](CO)N1C[C@H](C)[C@@H](CN(C)Cc2ccc(-c3ccccc3)cc2)Oc2ccc(NC(=O)Cn3cnnn3)cc2CC1=O	43	-15	-8	·	·	·	·
Cc1noc(C)c1NC(=O)NCC[C@@H]1CC[C@@H](NC(=O)c2ccccc2)[C@H](CO)O1	16	9	-2	·	·	·	·
C[C@H]1CN([C@@H](C)CO)C(=O)c2cccc(NS(C)(=O)=O)c2O[C@@H]1CN(C)CC1CC1	26	7	16	·	·	·	·
C[C@@H]1CN([C@@H](C)CO)S(=O)(=O)c2ccc(C#Cc3ccccc3F)cc2O[C@@H]1CN(C)C(=O)Cc1ccccc1	120*	2	-51	102*	99*	32	78*
COc1ccc(S(=O)(=O)N(C)C[C@@H]2OCCCC[C@@H](C)Oc3ccc(NC(=O)C4CCCCC4)cc3C(=O)N([C@@H](C)CO)C[C@@H]2C)cc1	99*	-2	-80	94	57	12	72*
CCCN(C)C[C@@H]1OCCCC[C@H](C)Oc2ccc(NS(C)(=O)=O)cc2C(=O)N([C@@H](C)CO)C[C@H]1C	?	-5	-40	55	40	3	-9
CC(C)C#Cc1ccc2c(c1)O[C@@H](CN(C)CC1CCOCC1)[C@@H](C)CN([C@H](C)CO)S2(=O)=O	54	-2	-33	·	·	·	·
COc1ccc(NC(=O)N(C)C[C@@H]2Oc3ccc(NC(=O)Cn4cnnn4)cc3C(=O)N([C@H](C)CO)C[C@H]2C)cc1	-43	·	34	·	·	·	·
O=C(c1cccc(F)c1)N1CCCCN2[C@H](CO)[C@@H](c3ccc(-c4ccccc4)cc3)[C@H]2C1	70	8	8	·	·	·	·

Bioassay records from PubChem.
